Screens (PubChem)
HT1080 IDH1KD tx = HT-1080 IDH1 knockdown cell toxicity (counter line); 2% of 360,000 active; HT-1080 IDH1 knockdown viability, ATP luminescence, 48 h; Potency, µM (series often up to 46.1 µM), for the others: at the highest dose activity, negative = toxicity, actives largely listed as cytotoxic;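 note: potency is the fitted concentration of half-maximal effect; 0% = DMSO wells and -100% = cell-free medium wells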
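Viability of IDH1-knockdown HT-1080 fibrosarcoma cells was assessed by CellTiter-Glo after 48 h at 37 °C with titrated compound; concentration-effect curves were classified by fit quality and response size.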
DT40 TDP1 CPT = growth inhibition of DT40 Tdp1-/-;hTDP1 cells with camptothecin (screen for TDP1 inhibitors) | chicken DT40 Tdp1-/-;hTDP1 cells + 20 nM CPT, ATP luminescence, 48 h | Potency, µM (titrated, usually from 46.2 µM), without a hit: at the top dose activity change, negative = growth inhibition, hits mostly inhibitors | 12% of 420,000 active | AID 686979; note: potency is the fitted concentration of half-maximal effect; nearly all actives have a fitted effect of over 55% in size
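Cell growth measured by CellTiter-Glo luminescence after a minimum 48 h, 37 C compound exposure with 20 nM CPT in Tdp1-knockout DT40 cells stably expressing hTDP1, seeded 400/well; qHTS titration format.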
TDP1 cell noCPT = qHTS for Inhibitors of human tyrosyl-DNA phosphodiesterase 1 (TDP1): qHTS in cells in absence of CPT; AID 686978, 2013; 15% of 420,000 active; Potency, µM (doses to about 46.2 µM), for the others: at the top dose activity change, negative = growth inhibition, actives largely listed as inhibitors; DT40 Tdp1-/- hTDP1 cells, no CPT, ATP luminescence, 48 h; note: potency is the fitted concentration of half-maximal effect; nearly all actives have a fitted effect of over 55% in size
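No-CPT arm: Tdp1-/-;hTDP1 DT40 cells (400/well) plus compounds, incubated ≥48 hr at 37 °C. Readout CellTiter-Glo luminescence.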
IL-1B inflam inh = inflammasome signaling inhibition, IL-1 beta readout; THP-1 LPS/ATP IL-1B secretion, AlphaLISA, 16 h; stronger effect = lower value; activity change, % at 57.5 µM; 4.7% of 360,000 active; AID 743279; in the data active = activity change below about -50%; inconclusive = mostly about -30% to -49%
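Secreted IL-1B measured by AlphaLISA bead assay after 16 h compound exposure of THP-1 cells; compounds (final up to 57.5 uM) added 1 h before LPS (250 ng/mL) and ATP (1.25 mM) stimulation; lower signal means less secretion.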
HT1080NT lethal = kills 2HG-producing HT-1080-NT fibrosarcoma cells; HT-1080-NT fibrosarcoma viability, CellTiter-Glo ATP luminescence, 48 h; Potency, µM (top dose mostly 46.1 µM), without a hit: at the top dose activity, negative = less viability, hits mostly cytotoxic; 1.6% of 360,000 active;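 note: NT is the 2HG producing partner of a matched IDH1 knockdown line; potency is the fitted concentration of half-maximal effect; 0% = DMSO-treated cells and -100% = media-only wells without cells; nearly all actives have a fitted effect of over 55% in size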
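Toxicity toward the 2HG-producing NT line was scored as %Activity, normalised to DMSO and no-cell wells, from CellTiter-Glo luminescence after 48 hours' treatment.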
An asterisk follows results filed as active; ? = inconclusive; . = no result given; [ ] = another dose, or the depositor's remark. Most compounds without a hit are left out; they make up all but 19% or so of the library. Unless noted, calls come from the whole dose curve; as a rule, active = well fitted curve in the direction sought with a large enough effect; inconclusive = small, poorly fitted or top-dose-only effect, or another doubt; inactive = no such curve, though single readings can be large; an effect the other way counts as inactive or inconclusive. Unless noted, % is set by controls: 0 for no effect and ±100 for the full control effect.

SMILES	HT1080 IDH1KD tx	DT40 TDP1 CPT	TDP1 cell noCPT	IL-1B inflam inh	HT1080NT lethal
COc1ccc2[nH]c(=O)c(CN(C(=O)c3ccco3)C(C)C)cc2c1	8.2%	-1.4%	-10.8%	-0.5	-5.8%
CC1CC(C)(C)NC(=S)N1CC(=O)N1CCN(Cc2ccccc2)CC1 (stereo not drawn)	1.1%	1.4%	4.6%	16.5	23.3%
CCOC(=O)C(Cc1ccccc1)NC(=O)CCc1c(C)nc2ncnn2c1C (stereo not drawn)	-2.7%	?	-16.1%	-4.7	-0.6%
Cc1cc(C)c2ccc(N)nc2c1O	?	23.1µM*	18.4µM*	96.2	10.3µM*
O=c1cc(-c2cccc(Br)c2)nc(-c2ccccc2F)o1	11.1%	25.9µM*	18.4µM*	11.0	-1.0%
COc1cccc(NC(=O)Nc2cc(NC(=O)Nc3cccc(OC)c3)c(C)nc2C)c1	-12.1%	4.1%	-16.1%	16.7	-17.2%
COc1ccccc1C(=O)N(CN1CCCC1=O)c1cccc(Cl)c1	-1.8%	?	?	16.9	2.9%
Cc1nc2c3ccccc3nc(NNC(=O)CCC(=O)N3CCN(c4ccccc4)CC3)n2n1	0.0%	?	?	8.4	0.4%
CCOc1cccc2cc(-c3nc4ccc(C(=O)O)cc4[nH]3)c(=O)oc12	.	4.9%	-23.3%	.	.
COCCCC1CCN(C(=O)CCc2nnc(CCCCc3ccccc3)o2)CC1	0.4%	?	14.6µM*	6.3	8.3%
COc1cc(/C=C/c2nc(N)nc(-c3ccccc3O)n2)cc(OC)c1OC	-28.2%	?	10.3µM*	6.6	-29.4%
CCN(CC)c1ccc(/C=C2/SC(=O)N(C(C)C)C2=O)o1	?	-91.0%	2.31µM*	-94.4*	13µM*
CC(=O)c1ccc(NC(=O)c2cc3c(=O)oc4ccc(C)cc4c3s2)cc1	.	8.3%	-5.2%	.	.
COc1ccc(CCNC(=O)COc2ccc3c(C)cc(=O)oc3c2)cc1OC	?	?	13µM*	-14.0	?
COc1ccccc1NC(=O)CSc1oc(-c2ccccc2)nc1S(=O)(=O)c1ccccc1	.	20.6µM*	16.4µM*	.	.
CCN(CC)S(=O)(=O)c1ccc2c(c1)nc(SCC(N)=O)n2-c1ccc(OC)cc1	-7.0%	-28.0%	?	-28.6	-14.4%
COc1ccc(CNC(=O)CN2C(=O)CSc3ccc(S(=O)(=O)N(C)C)cc32)cc1	.	-23.7%	-29.4%	.	.
Cc1ccc(S(=O)(=O)N(C)C)cc1NC(=S)NC(C)CCC(C)C (stereo not drawn)	-3.3%	23.1µM*	20.6µM*	18.2	-6.3%
COc1cc(C(=O)N2CCN(C(=O)c3cc(-c4ccc(Br)cc4)n[nH]3)CC2)cc(OC)c1OC	-1.8%	20.6µM*	25.9µM*	-10.2	3.7%
COc1ccc(-c2n[nH]c(=S)n2-c2ccc(C)cc2)cc1OC	3.9%	8.9%	-18.6%	27.2	2.9%
CC(=O)N1CCC2(CC1)CCN(c1cccc(-c3ccccc3)c1)CC2	.	?	20.6µM*	.	.
CC1CCCCN1C(=O)CSc1nnc(Cc2ccccc2)n1C (stereo not drawn)	19.7%	1.1%	1.4%	7.0	13.9%
CCOC(=O)[C@]12CCC=C1N(Cc1ccc3c(c1)OCO3)C(=O)[C@H](CC(=O)NCCC(C)C)C2	12.2%	?	18.4µM*	2.5	0.6%
CCOC(=O)c1c(NC(=O)c2nc(SCC)ncc2Cl)sc(C(C)=O)c1C	.	0.9%	-0.9%	.	.
NC1=C(Br)C(=O)c2ncccc2C1=O	3.26µM*	0.651µM*	1.64µM*	-97.6*	3.26µM*
SMILES	HT1080 IDH1KD tx	DT40 TDP1 CPT	TDP1 cell noCPT	IL-1B inflam inh	HT1080NT lethal
COc1ccc(OC)c(C(=O)c2ccc(C(=O)Nc3ccc4ccccc4c3)cc2)c1	0.8%	20.6µM*	18.4µM*	-7.3	4.0%
CC(=O)Nc1ccc(NC(=O)CSc2ccccn2)cc1	-0.6%	-0.5%	9.5%	4.9	-6.1%
COCCn1c(-c2ccc(C)cc2)nc2oc3cc(OC)ccc3c(=O)c2c1=O	3.6%	-21.4%	?	7.2	11.2%
CCOC(=O)c1ccc(NC(=S)NCC(O)c2ccccc2)cc1 (stereo not drawn)	8.9%	?	18.4µM*	8.3	8.9%
COc1ccc(C(=O)Nc2ccccc2C(=O)N/N=C/c2cccc3ccccc23)cc1	18.4µM*	20.6µM*	16.4µM*	37.2	18.4µM*
O=C(/C=C/c1ccc(F)cc1)c1ccc(N2CCOCC2)cc1	5.4%	20.6µM*	?	-58.6*	-1.6%
Cc1cccc(C(=O)Nc2nc3ccc(S(C)(=O)=O)cc3s2)c1	0.5%	-21.3%	-17.0%	?	0.8%
COc1ccccc1NC(=O)CC1SC(=N)N(c2ccccc2)C1=O (stereo not drawn)	-14.8%	-16.7%	?	-7.4	-1.5%
O=C(c1cc(Cl)ccc1[N+](=O)[O-])N1CCc2ccccc2C1	2.6%	-5.5%	0.8%	7.0	3.3%
c1ccc(N2CCN(c3ccccc3)C2c2ccncc2)cc1	-1.2%	-27.3%	-24.1%	-68.8*	-22.8%
CCOC(=O)CN(C(=O)COc1nc(-c2ccccc2)cc(C)c1C#N)c1ccccc1C	20.8%	16.4µM*	10.3µM*	49.4	0.1%
COc1ccc(N2CCN(C(=O)Cn3c(=O)c4cccn4c4cccnc43)CC2)cc1	-9.4%	?	-27.5%	9.0	-1.5%
CCC(=O)NC(Nc1sc2c(c1C(=O)OC)CCC2)C(Cl)(Cl)Cl (stereo not drawn)	1.2%	14.6µM*	14.6µM*	11.5	0.8%
O=C(O)CNC(=O)CNC(=O)CNC(=O)CSC(=O)c1ccccc1	.	-0.9%	-2.4%	.	.
Cc1csc(N/N=C\c2cccnc2)n1	0.0%	2.91µM*	5.17µM*	19.1	11.8%
CCOC(=O)[C@H]1[C@H]2COc3ccc(Br)cc3[C@@H]2N2C(=O)CN(Cc3ccc(OC)cc3)C(=O)[C@@]12C	-12.3%	?	?	20.3	-1.1%
O=C(Nc1ccccc1)c1cc(C2CCCCN2C(=O)c2cccs2)on1 (stereo not drawn)	-11.8%	?	18.4µM*	-10.2	-0.1%
C=C(C)c1cc2c(ccc3ccc(=O)oc32)o1	14.0%	31.1%	8.6%	9.3	16.5%
CCCN(CCC)Cc1c(C(=O)N/N=C/C(C)=C\c2ccco2)nnn1-c1nonc1N	?	20.6µM*	16.4µM*	-59.9*	-30.8%
Cc1ccc(C)n1-c1c(C(=O)NCCCN2CCN(c3ccc(F)cc3)CC2)sc2ncccc12	.	20.6µM*	?	.	.
Cc1ccc2nc(/C(C#N)=C\c3ccc(Oc4ccc(C(F)(F)F)cc4[N+](=O)[O-])cc3)[nH]c2c1	?	?	10.3µM*	1.2	?
